Results: PubChem BioAssay (NCI)
This is part of a sample that, as a whole, favours compounds with a hit. Of some 83,000 tested, about 20% had one in any assay.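 96-well plates, one dose, 48 hours. Percent growth reported; active if below 10.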 Calls of active or inactive are those of the source.

Columns and labels:
Test in all cases: NCI-60 one-dose screen, 48 h (100 = growth as untreated, 0 = no growth, -100 = all killed)
Details in all cases: 10 µM unless noted
NCI-H23 lung = tested on: NCI-H23 lung
NCI-H226 lung = tested on: NCI-H226 lung
NCI-H322M lung = tested on: NCI-H322M lung
HOP-62 NSCLC = tested on: HOP-62 NSCLC
NCI-H460 lung = tested on: NCI-H460 lung
HOP-92 NSCLC = tested on: HOP-92 NSCLC
A549/ATCC NSCLC = tested on: A549/ATCC NSCLC
786-0 renal = tested on: 786-0 renal
COLO 205 colon = tested on: COLO 205 colon
NCI-H522 lung = tested on: NCI-H522 lung

Measured: growth

CC(C)n1cc2c(N)ncnc2n1
inactive: NCI-H23 lung 103% | NCI-H226 lung 94.5% | NCI-H322M lung 86.6% | HOP-62 NSCLC 96.4% | NCI-H460 lung 107% | HOP-92 NSCLC 144% | A549/ATCC NSCLC 102% | 786-0 renal 100% | COLO 205 colon 118%

COc1ccc(/C=N\NC(=O)CN2CCN(c3cc4c(cc3F)c(=O)c(C(=O)N/N=C/c3ccc(OC)cc3)cn4C3CC3)CC2)cc1
inactive: NCI-H23 lung 96.3% | NCI-H226 lung 85.6% | NCI-H322M lung 91.7% | HOP-62 NSCLC 97.4% | NCI-H460 lung 86.1% | HOP-92 NSCLC 92.1% | A549/ATCC NSCLC 82.8% | 786-0 renal 93.9% | COLO 205 colon 96.9%

O=C1C=CC(Nc2ccccc2[N+](=O)[O-])C1Nc1ccccc1[N+](=O)[O-] (stereo unspecified)
inactive: NCI-H322M lung 79.1% | HOP-62 NSCLC 90.9% | NCI-H460 lung 59% | A549/ATCC NSCLC 92.2%
active: NCI-H23 lung 6.85% | NCI-H226 lung -41.7% | HOP-92 NSCLC -56.5% | 786-0 renal -76.7% | COLO 205 colon -79.2%

N#Cc1ccc(NC(=O)Nc2ccc(Cc3ccc(NC(=O)Nc4ccc(C#N)cc4)cc3)cc2)cc1
inactive: NCI-H226 lung 37.7% | NCI-H322M lung 63.3% | HOP-62 NSCLC 50.2% | NCI-H460 lung 17.2% | HOP-92 NSCLC 46.8% | NCI-H522 lung 28.2% | 786-0 renal 49.3% | COLO 205 colon 29.5%
active: NCI-H23 lung -4.62%

CCN(CC)c1ccc(CNc2cc(C)nc3ccc(OC)cc23)cc1
active: NCI-H322M lung -5.55% | NCI-H460 lung -39.4% | COLO 205 colon -75.2%
inactive: NCI-H23 lung 21.2% | NCI-H226 lung 75.8% | HOP-62 NSCLC 102% | HOP-92 NSCLC 20.7% | 786-0 renal 73.7%

COc1ccc(-n2c(C)nc3c(c(C)nn3-c3ccccc3)c2=O)cc1
inactive: NCI-H23 lung 18.4% | NCI-H226 lung 51.3% | NCI-H322M lung 49.9% | HOP-62 NSCLC 34.4% | HOP-92 NSCLC 27.6% | A549/ATCC NSCLC 16.3% | 786-0 renal 27.4%
active: NCI-H460 lung 3.74% | COLO 205 colon -45.6%

Cc1ccc2cnc(N)c(C#Cc3cncc(C(=O)Nc4ccc(CN5CCN(C)CC5)c(C(F)(F)F)c4)c3)c2c1
active: NCI-H23 lung -63.8% | NCI-H226 lung -75.8% | NCI-H322M lung -97.2% | HOP-62 NSCLC -85.2% | NCI-H460 lung -78.8% | HOP-92 NSCLC -80.9% | A549/ATCC NSCLC -79.4% | 786-0 renal -79.6% | COLO 205 colon -70.3%

COCCCNc1nc(NC(=O)c2ccc(F)cc2C)cc(-c2cccnc2)n1
inactive: NCI-H23 lung 107% | NCI-H226 lung 89.1% | NCI-H322M lung 102% | HOP-62 NSCLC 99.4% | NCI-H460 lung 102% | HOP-92 NSCLC 67% | A549/ATCC NSCLC 79.8% | 786-0 renal 98.4% | COLO 205 colon 111%

COc1ccc(C(=O)/C=C/c2cc3ccccc3[nH]c2=O)cc1
inactive: NCI-H23 lung 11.9% | NCI-H226 lung 64.5% | NCI-H322M lung 61.5% | HOP-62 NSCLC 29.7% | HOP-92 NSCLC 34.6% | A549/ATCC NSCLC 42.3% | 786-0 renal 33.5% | COLO 205 colon 66.9%
active: NCI-H460 lung 3.4%

c1ccc(CSc2ncnc3nc[nH]c23)nc1
inactive: NCI-H23 lung 99.1% | NCI-H226 lung 91.4% | NCI-H322M lung 103% | HOP-62 NSCLC 92.2% | NCI-H460 lung 104% | HOP-92 NSCLC 135% | A549/ATCC NSCLC 106% | 786-0 renal 92.4% | COLO 205 colon 121%

COc1cc(C2C(C(=O)c3cccs3)=C(O)C(=O)N2CCN2CCOCC2)cc(OC)c1OC (stereo unspecified)
inactive: NCI-H23 lung 103% | NCI-H226 lung 103% | NCI-H322M lung 102% | HOP-62 NSCLC 107% | NCI-H460 lung 101% | HOP-92 NSCLC 99.8% | A549/ATCC NSCLC 104% | 786-0 renal 103% | COLO 205 colon 111%

CCCCCCCCCCCCCCCC[N+]1(CC)CCCC1
active: NCI-H23 lung -28.6% | NCI-H226 lung -9.79% | NCI-H322M lung 1.53% | HOP-62 NSCLC -49.7% | NCI-H460 lung -66.8% | HOP-92 NSCLC -29.1% | A549/ATCC NSCLC -63.1% | 786-0 renal -57.7% | COLO 205 colon -90.4%

CCCCCN(CCCCC)CCC[C@@H](C)[C@H]1CC[C@H]2[C@@H]3[C@H](OCCCN)C[C@@H]4C[C@H](OCCCN)CC[C@]4(C)[C@H]3C[C@H](OCCCN)[C@]12C
inactive: NCI-H23 lung 49.2% | NCI-H226 lung 75.2% | NCI-H322M lung 24.6% | HOP-62 NSCLC 48.3% | NCI-H460 lung 45.2% | HOP-92 NSCLC 50% | A549/ATCC NSCLC 55.2% | 786-0 renal 61.1% | COLO 205 colon 52.1%

Cc1cccc(NC(=O)c2sc3nc4c(cc3c2N)C(=O)CCC4)c1
inactive: NCI-H23 lung 53.1% | NCI-H226 lung 56.6% | NCI-H322M lung 37.2% | HOP-62 NSCLC 42.9% | HOP-92 NSCLC 64.5% | A549/ATCC NSCLC 31.4% | 786-0 renal 31.3%
active: NCI-H460 lung 6.09% | COLO 205 colon 3%

CCC(c1ccccc1)C(CC)c1ccc(O)c(O)c1 (stereo unspecified)
inactive: NCI-H23 lung 89.5% | NCI-H226 lung 97.4% | NCI-H322M lung 96.1% | HOP-62 NSCLC 124% | NCI-H460 lung 107% | HOP-92 NSCLC 83.6% | A549/ATCC NSCLC 98.6% | 786-0 renal 98.9% | COLO 205 colon 125%

CCOC(=O)c1nc(Nc2cc(C)[nH]n2)c2ccccc2n1
inactive: NCI-H23 lung 95.1% | NCI-H226 lung 81% | NCI-H322M lung 90.7% | HOP-62 NSCLC 103% | NCI-H460 lung 79.7% | HOP-92 NSCLC 86.3% | A549/ATCC NSCLC 96.5% | 786-0 renal 82.6% | COLO 205 colon 104%

CCOC(=O)C(=Cc1ccccc1F)C(=O)OCC
inactive: NCI-H23 lung 99.2% | NCI-H226 lung 96.1% | NCI-H322M lung 94% | HOP-62 NSCLC 137% | NCI-H460 lung 105% | HOP-92 NSCLC 103% | A549/ATCC NSCLC 90.3% | 786-0 renal 104% | COLO 205 colon 115%

CCOC(=O)c1c2ncccc2n2c(=O)n(-c3ccc(Cl)cc3)nnc12
inactive: NCI-H23 lung 92.7% | NCI-H226 lung 104% | NCI-H322M lung 67.1% | HOP-62 NSCLC 71.7% | NCI-H460 lung 69.7% | HOP-92 NSCLC 101% | A549/ATCC NSCLC 81.8% | 786-0 renal 97.1% | COLO 205 colon 109%

CC(=O)C1=C(O)C=C2Oc3c(C(=O)/C=C/c4cc(Cl)cc(Cl)c4)c(O)c(C)c(O)c3[C@]2(C)C1=O
active: NCI-H23 lung -42% | NCI-H226 lung -41.1% | NCI-H322M lung -28.9% | HOP-62 NSCLC -42.5% | NCI-H460 lung -5.02% | HOP-92 NSCLC -22% | A549/ATCC NSCLC -27.1% | 786-0 renal -34.9% | COLO 205 colon -70.3%

O=c1[nH]c(-c2ccccn2)nc2sc3c(c12)CCCCC3
inactive: NCI-H23 lung 56.9% | NCI-H226 lung 68.8% | NCI-H322M lung 48.5% | HOP-62 NSCLC 37.8% | NCI-H460 lung 18.8% | HOP-92 NSCLC 68.6% | A549/ATCC NSCLC 31.7% | 786-0 renal 60.4% | COLO 205 colon 28%

CCCCCCCCCCCCCCCCCCSC1=CC(=O)C(OC)=C(OC)C1=O
inactive: NCI-H23 lung 89.8% | NCI-H226 lung 96.7% | NCI-H322M lung 114% | HOP-62 NSCLC 108% | NCI-H460 lung 105% | HOP-92 NSCLC 56.5% | A549/ATCC NSCLC 103% | 786-0 renal 120% | COLO 205 colon 111%

CNC(=O)c1cc(Oc2ccc3nc(NC(=O)Nc4ccc(CN5CCOCC5)c(C(F)(F)F)c4)sc3c2)ccn1
inactive: NCI-H226 lung 17.3% | NCI-H322M lung 49.6% | HOP-62 NSCLC 44.6% | NCI-H522 lung 22.4% | COLO 205 colon 21%
active: NCI-H23 lung -4.08% | NCI-H460 lung 9.7% | HOP-92 NSCLC -7.77%

COc1cc(NCCCCCN=C(N)NC(N)=NC(C)C)c2ncccc2c1
active: NCI-H23 lung -37.5% | COLO 205 colon -30.3%
inactive: NCI-H226 lung 71.2% | NCI-H322M lung 50.7% | HOP-62 NSCLC 57% | NCI-H460 lung 55.7% | HOP-92 NSCLC 32.5% | A549/ATCC NSCLC 89.9% | 786-0 renal 92.3%

CN1CCN(Cc2ccc(NC(=O)c3[nH]ncc3Nc3ncnc4sccc34)cc2)CC1
active: NCI-H23 lung -1.52% | NCI-H460 lung 5.43% | HOP-92 NSCLC -13.3% | COLO 205 colon -8.12%
inactive: NCI-H226 lung 10.9% | NCI-H322M lung 21.6% | HOP-62 NSCLC 22.4% | A549/ATCC NSCLC 13.5%

CCCCNc1ccc2c3c1cccc3c(=O)n1c3ccccc3nc21
inactive: NCI-H23 lung 60% | NCI-H226 lung 73.7% | NCI-H322M lung 93.5% | HOP-62 NSCLC 81.9% | NCI-H460 lung 48.3% | HOP-92 NSCLC 61.2% | A549/ATCC NSCLC 76.6% | 786-0 renal 102% | COLO 205 colon 85.4%

COC1=CC(=O)C(OC)=C(OC)C1=O
inactive: NCI-H23 lung 90.5% | NCI-H226 lung 86.7% | NCI-H322M lung 94.2% | HOP-62 NSCLC 92.6% | NCI-H460 lung 96.6% | HOP-92 NSCLC 109% | A549/ATCC NSCLC 114% | 786-0 renal 93.4% | COLO 205 colon 114%

O=C1c2ccccc2-c2nccc3cc(Cl)nc1c23
inactive: NCI-H226 lung 48.2% | NCI-H322M lung 95.7% | HOP-62 NSCLC 47.6% | NCI-H460 lung 40.2% | A549/ATCC NSCLC 73% | 786-0 renal 71.1% | COLO 205 colon 54.7%
active: NCI-H23 lung -62.3% | NCI-H522 lung -75.9%

COc1ccc(/C=C2\N=C3Sc4cc(Cl)ccc4C(=O)N3C2=O)cc1
inactive: NCI-H23 lung 96% | NCI-H226 lung 83% | NCI-H322M lung 95.8% | HOP-62 NSCLC 103% | NCI-H460 lung 104% | NCI-H522 lung 87.5% | A549/ATCC NSCLC 96.4% | 786-0 renal 101% | COLO 205 colon 105%

COc1ccc(C(=O)/C=C/c2c[n+](=O)c3ccc(F)cc3n2[O-])cc1
inactive: NCI-H23 lung 98.7% | NCI-H226 lung 102% | NCI-H322M lung 118% | HOP-62 NSCLC 104% | NCI-H460 lung 119% | A549/ATCC NSCLC 108% | 786-0 renal 110% | COLO 205 colon 127%

COc1ccc(/C=c2/c(=O)[nH]c3nc4sc(C)c(C)c4c(=O)n23)cc1
inactive: NCI-H23 lung 90.7% | NCI-H226 lung 94% | NCI-H322M lung 98.7% | HOP-62 NSCLC 100% | NCI-H460 lung 88.3% | NCI-H522 lung 74.4% | A549/ATCC NSCLC 79.7% | 786-0 renal 88.1% | COLO 205 colon 111%
